# Source: PubChem BioAssay (Tox21)
# Inconclusive results are not listed. A number with no mark means an inactive call. Calls of active or inactive are those of the source. Calls come from the whole dose curve.
# Assay: qHTS assay for small molecule agonists of the antioxidant response element (ARE) signaling pathway - cell viability counter screen (AID 743203); note: nearly all actives have a fitted effect of over 55% in size
# Conditions: ARE-bla HepG2 viability, CellTiter-Glo luminescence, 16 h; series mostly up to 73.3 µM
# Excerpt: National Center for Advancing Translational Sciences [NCATS]
# NIH Chemical Genomics Center [NCGC]
# U.S. Environmental Protection Agency [EPA]
# National Institutes of Environmental Health Sciences [NIEHS]
# National Toxicology Program [NTP]
# U.S. Food and Drug Administration [FDA]
# Oxidative stress has been implicated in the pathogenesis of a variety of diseases ranging from cancer to neurodegeneration. The antioxidant response element (ARE) signaling pathway plays an important role in the amelioration of oxidative stress. The CellSensor ARE-bla HepG2 cell line (Invitrogen) can be used for analyzing the Nrf2/antioxidant response signaling pathway. Nrf2 (NF-E2-related factor 2) and Nrf1 are transcription factors that bind to AREs and activate these genes. The CellSensor ARE-bla Hep G2 cell line contains a beta-lactamase reporter gene under control of the Antioxidant Response Element (ARE) stably integrated into HepG2 cells. The activation of the report gene under culture conditions can be detected by fluorescence intensity. This cell line has been used to screen the Tox21 10K compound library to identify agonists that induce oxidative stress. The cytotoxicity of the Tox21 compound library against the ARE-bla cell line was tested in parallel by measuring the cell viability using CellTiter-Glo assay (Promega, Madison, WI) in the same wells.
# Tox21 Assay Protocol Summary:
# ARE-bla HepG2 cells were dispensed at 2,000 cells/5 ul/well in 1536-well white wall/solid bottom plates using a Multidrop Combi (ThermoFisher Scientific, Waltham, MA) dispenser. After the assay plates were incubated at 37C/5% CO2 for 5 hrs, 23 nL of compounds dissolved in DMSO, positive controls or DMSO only was transferred to the assay plate by a pintool work station (Kalypsys, San Diego, CA). The plates were incubated at 37C/5% CO2 for 16 hrs, followed by addition of 4 ul/well of CellTiter-Glo reagent into the assay plates using a Flying Reagent Dispenser (Aurora Discovery, San Diego, CA). After 30 min incubation at room temperature, the luminescence intensity in the assay plates was measured using a ViewLux (PerkinElmer, Shelton, CT) plate reader.
# % is set by controls: 0 for no effect and ±100 for the full control effect.
Compound,outcome,"viability change, negative = cytotoxic"
CC(C)(C)CC(C)(C)N,inactive,
CCCCNc1ccccc1,inactive,
COCc1ccc(COC)cc1,inactive,
COc1ccc(N=[N+]([O-])c2ccc(OC)cc2)cc1,inactive,
C1CCCCCCCCCCC1,inactive,
OC/C=C/c1ccccc1,inactive,
CCCCc1ccc(N)cc1,inactive,
Nc1ccc2cc(S(=O)(=O)O)ccc2c1,inactive,
CCCCCOC(=O)Nc1nc(=O)n([C@@H]2O[C@H](C)[C@@H](O)[C@H]2O)cc1F,inactive,
COc1ccc(COC=O)cc1,inactive,
Nc1ccn(C2CO[C@H](CO)O2)c(=O)n1 (stereo not given in full),inactive,
CCCCCN(CCCCC)C(=O)C(CCC(=O)O)NC(=O)c1ccc(Cl)c(Cl)c1 (stereo not given),inactive,
CCCCc1ccc2cccc(S(=O)(=O)O)c2c1,inactive,
c1cc(CN2CCCCC2)cc(OCCCNc2nc3ccccc3s2)c1,inactive,
NS(=O)(=O)c1cc(C2(O)NC(=O)c3ccccc32)ccc1Cl (stereo not given),inactive,
COC(=O)C1=C(C)NC(C)=C(C(=O)OCC(C)=O)C1c1ccccc1[N+](=O)[O-] (stereo not given),inactive,
CCCCCCCCCCCl,inactive,
CCCCCCCCCCCCI,inactive,
NS(=O)(=O)c1cc2c(cc1C(F)(F)F)NC(Cc1ccccc1)NS2(=O)=O (stereo not given),inactive,
OCc1ccccn1,inactive,

Compound,outcome,"viability change, negative = cytotoxic"
Cc1ccccc1Br,inactive,
CCCCOCC(C)OCC(C)O (stereo not given),inactive,
C=C(C)C(=O)NCCC[N+](C)(C)C,inactive,
COC(=O)CCCCCCCCC(=O)OC,inactive,
NC(=S)Nc1cccc2ccccc12,,10% [at 8.36 µM]
CCCC(=O)O[C@]1(C(=O)CCl)[C@@H](C)C[C@H]2[C@@H]3CCC4=CC(=O)C=C[C@]4(C)[C@@]3(F)C(=O)C[C@@]21C,inactive,
C=CCOCC(O)CS(=O)(=O)O (stereo not given),inactive,
NC(=O)c1ncn([C@@H]2O[C@H](CO)[C@@H](O)[C@H]2O)c1O,inactive,
C=CCSCC1Nc2cc(Cl)c(S(N)(=O)=O)cc2S(=O)(=O)N1 (stereo not given),inactive,
CCN1CCCC(OC(=O)C(c2ccccc2)c2ccccc2)C1 (stereo not given),inactive,
C=C(C)C(=O)OCCCCCCCCCCCCCCCCCC,inactive,
COc1ccc2cc(C=O)ccc2c1,inactive,
CO[Si](CCCNCCC[Si](OC)(OC)OC)(OC)OC,inactive,
CCCCC1CCCCC(=O)O1 (stereo not given),inactive,
CCCCCCC(=O)OCC,inactive,
N#CCc1ccccc1[N+](=O)[O-],inactive,
CCC(=O)Nc1cccc(N)c1,inactive,
CC1=CC(C)C(C=O)C(C)C1 (stereo not given),inactive,
CC(=O)c1ccc(C)cc1,inactive,
CCN1CCN(c2cc3c(cc2F)c(=O)c(C(=O)O)cn3C2CC2)CC1,inactive,
